This is one part of a sample in which hits are shown more often than they occur.
TDP-43 rescue = qHTS of TDP-43 Inhibitors: NCGC Sytravon Library Screen; hit rate 0.45% among 45,000; yeast TDP-43 toxicity rescue, BacTiter-Glo growth, 24 h; Potency, µM (top dose mostly 46.1 µM), actives largely listed as activators; active = well fitted activation curve with a large enough effect; note: nearly all actives have a fitted effect of over 55% in size
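TDP-43-expressing yeast, pregrown in raffinose, seeded at OD600 0.02 in galactose medium with compound for 24 hr at 30 deg C. Growth read by BacTiter-Glo luminescence, so rescue of toxicity appears as activation.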
Hits are given with their value; i = inactive.

SMILES | TDP-43 rescue
O=Cc1cn(CC(=O)N2CCCCC2)c2ccccc12 | i
CCCSc1ncc(Cl)c(C(=O)Nc2c(C(=O)c3ccc(C)cc3)oc3ccccc23)n1 | i
NC(=O)c1cccc(-c2coc3c(C(=O)NC4CCCCC4)cccc23)c1 | i
Cc1ccc(-c2noc(CN(C)C(=O)c3ccoc3C)n2)cc1 | i
O=C(Nc1ccc(Br)cc1F)N1CCC2(CC1)Oc1ccccc1C(=O)N2Cc1ccccc1F | i
O=[N+]([O-])c1ccccc1CNc1ccc(F)c(Cl)c1 | 16µM
O=C(Cn1cc(C(F)(F)F)ccc1=O)N1CCCc2ccccc21 | i
O=C(N/N=C/c1ccc(O)c(O)c1)NC12CC3CC(CC(C3)C1)C2 | i
Cc1ccccc1OCc1nc2c3cnn(-c4cccc(F)c4)c3ncn2n1 | i
COc1ccc(-c2c(C#N)c(SCC(=O)Nc3ccccc3C)nc(C)c2C(=O)Nc2ccccc2)cc1OC | i
COc1ccc2c(c1)-c1nc(NC(=O)c3cc(OC)c(OC)c(OC)c3)sc1CC2 | i
CC1CCCCC1NC(=S)NC(=O)c1ccccc1Br (stereo not given) | i
CCN1CCC(N(Cc2ccc(F)cc2)C(=O)Nc2ccc(C)c(F)c2)CC1 | i
COc1ccc(CCNC(=O)c2ccc3c(c2)N(Cc2ccc(F)cc2)C(=O)c2ccccc2S3(=O)=O)cc1OC | i
COc1ccc(-c2onc(C)c2-c2cnn(-c3ccccc3)c2)c(O)c1C | i
O=C(/C=C/c1cccc([N+](=O)[O-])c1)NCCSCc1cccc(Cl)c1 | 13µM
S=C(NCc1ccccc1)NCc1ccc(CNC(=S)NCc2ccccc2)cc1 | i
CC1(C(=O)O)CCCN1C(=O)c1ccccc1OC(F)(F)F (stereo not given) | i
CCN(CC)c1cc(C)c2cc(NC(=O)c3ccccc3OC)ccc2n1 | i
O=C(CNC(=O)C1COc2ccccc2O1)N/N=C\c1cccc(O)c1 (stereo not given) | i
CC1CCC(NC(=O)C2(C)Cc3ccccc3C(=O)N2Cc2ccccc2Cl)CC1 (stereo not given) | i
CN1C(=O)CC(C(=O)Nc2ccc(C(=O)O)cc2)SC1=Nc1ccc(Cl)cc1 (stereo not given) | i
O=C(COC(=O)/C=C/c1ccccc1Cl)NCC1CCCO1 (stereo not given) | i
O=C(O)c1ccccc1C(=O)Nc1ccc(Oc2ccc3ccccc3c2)cc1 | 22µM
CCNC(=S)Nc1ccc(Cl)cc1 | i
SMILES | TDP-43 rescue
COCCN=c1scc(-c2cc(OC)ccc2OC)n1/N=C/c1c[nH]c2ccccc12 | 20µM
C#CCOc1nc(Nc2cccc([N+](=O)[O-])c2)nc(OCC#C)n1 | i
COc1ccc(CNC(=O)c2ccc(-c3ccc(F)c(F)c3)c3ccoc23)cc1OC | i
O=C(Nc1ccc(Br)cn1)c1cccc(-c2cc3ccccc3oc2=O)c1 | i
O=C(NCc1ccc(Cl)c(Cl)c1)c1cc(C2CCCCN2C(=O)CCc2ccccc2)on1 (stereo not given) | i
O=C(COC(=O)c1c2ccccc2cc2ccccc12)NCC(F)(F)F | 22µM
Cc1cnc(CNC(=O)c2csc([C@@H]3C[C@H](O)[C@@H](CO)O3)n2)cn1 | i
CC(=O)Nc1ccc(NC(=O)CCc2c(C)nc3c(c(C)nn3-c3ccc(C)cc3)c2C)cc1 | i
CC(=O)N1CCN(c2ccc(NC(=O)c3cccc(Cl)c3)cc2)CC1 | i
Cc1ccc(C(=O)Nc2c(C(=O)NCc3ccc(Cl)cc3)sc3nc(C)cc(C)c23)cc1 | i
COc1ccc(Nc2nc3cc(-c4ccccc4C)sc3c(=O)n2C)cc1OC | 20µM
CC(=O)NC(c1cccc(F)c1)c1nc(-c2cnn(C)c2)cs1 (stereo not given) | i
COc1ccc(Br)cc1C(=O)NC(=S)Nc1ccc2[nH]c(=O)[nH]c2c1 | i
COc1ccccc1N1CCN(C(=O)c2ccc3c(c2)N(Cc2ccccc2)C(=O)c2ccccc2S3(=O)=O)CC1 | i
CCc1c(C)nc2nncn2c1Nc1cccc(C)c1 | i
N/C(=N\OC(=O)COc1ccc(Cl)cc1Cl)c1cccnc1 | i
Cc1ccc(-n2nc(C)c3c(C)c(CCC(=O)NCc4ccccc4Cl)c(C)nc32)cc1 | i
COc1cc2c(cc1OC)CN(C(=O)Nc1ccccc1Cl)CC2 | 13µM
CC1CCCN(CC(=O)NNC(=O)COc2ccc(Br)cc2)C1 (stereo not given) | i
CC1CCN(C(=O)c2ccc3c(c2)N(Cc2ccccc2)C(=O)c2ccccc2S3(=O)=O)CC1 | i
CCOC(=O)CSc1nc2sc3c(c2c(=O)n1Cc1ccccc1)CC(C)CC3 (stereo not given) | i
Cc1nc2c(OCc3ccc(C(F)(F)F)cc3)cccn2c1N(C)CC1CC1 | i
CCc1cccc(C)c1NC(=O)CCCSc1nc2ccccc2s1 | i
Cc1csc(NC(=S)NC(=O)c2ccccc2)n1 | i
COc1cccc(N2CCN(C(=O)Nc3ccccc3Cl)CC2)c1 | i
SMILES | TDP-43 rescue
O=C(CCCSc1nc2ccccc2s1)NCc1ccc2c(c1)OCO2 | 13µM
CCc1nc2ccc(C(=O)NCCCN3CCCC3=O)cn2c1N(C)C(=O)COc1ccccc1 | i
OC(c1ccc(Cl)cc1)c1ncc(-c2cccc(F)c2)[nH]1 (stereo not given) | i
O=C(NC(=S)Nc1cccc2cnccc12)c1ccccc1 | i
COc1ccc(C(=O)c2oc3ccccc3c2NC(=O)COc2ccccc2)cc1 | i
CCOc1ccc(NC(=O)CCS(=O)(=O)c2ccc3c(c2)n(C)c(=O)c(=O)n3C)cc1 | i
Cc1ccc(C(=O)N[C@H](C(=O)Nc2sccc2C(N)=O)C(C)C)cc1 | i
CC(C)Oc1ccc(Br)cc1C(=O)N/N=C/c1c[nH]c2ccccc12 | i
CCCc1cc(NCc2ccccn2)n2nc(C)c(-c3ccccc3)c2n1 | i
Fc1ccccc1-n1ncc2c1ncn1nc(COc3ccc(Cl)cc3)nc21 | i
Cc1cc(C)c(NC(=O)Cn2nnc(-c3nc(-c4ccncc4)no3)c2N)c(C)c1 | i
COc1cccc(NC(=O)c2cccc(C)c2[N+](=O)[O-])c1 | i
CC1CCCN(C(=O)COc2ccc(-c3ccccc3)cc2)C1 (stereo not given) | 11µM
S=C(NCc1ccc(Cl)cc1)Nc1ccccc1 | 13µM
CC1CCN(S(=O)(=O)c2ccc3c(c2)CCN3C(=O)Nc2ccccc2Br)CC1 | i
Cc1ccc(/C=C/C(=O)c2ccc(O)cc2)cc1 | 16µM
N/C(=N\OC(=O)c1ccc(Cl)cc1[N+](=O)[O-])c1cccnc1 | i
Cc1cc([N+](=O)[O-])ccc1NCc1ccccc1[N+](=O)[O-] | i
COc1nc(Nc2cccc([N+](=O)[O-])c2)nc(OC)n1 | i
Cc1occc1C(=O)N/N=C/C(Br)=C\c1ccccc1 | i
O=C(N/N=C\c1cccc([N+](=O)[O-])c1O)C1COc2ccccc2O1 (stereo not given) | 10µM
COc1ccc(OCCNC(=O)C2(C)CCN2Cc2ccc3ccccc3c2)cc1 (stereo not given) | i
O=C(NCc1cccc(Cl)c1)c1ccc(-c2ccc(F)c(F)c2)c2ccoc12 | i
COC(=O)c1ccc(NC(=O)N2CCc3c([nH]c4ccccc34)C2c2ccc(C)cc2)cc1 (stereo not given) | i
COc1ccc(-c2noc(CN(C(=O)C(C)Oc3ccc(C)cc3)C(C)C)n2)cc1 (stereo not given) | 20µM
COc1cc(NC(=O)c2ccc(-c3c(C)noc3C)c3ccoc23)cc(OC)c1OC | i
Cc1cc(C)n2nc(SC(C)C(=O)N(C)C3CCCCC3)nc2n1 (stereo not given) | i
O=C(/C=C/c1cccc([N+](=O)[O-])c1)NCCc1ccc(F)cc1 | i
COc1ccccc1C(=O)Nc1cccc(NC(=O)c2ccccc2C)c1 | 14µM

From PubChem
